Screening results deposited in PubChem BioAssay by National Center for Advancing Translational Sciences (NCATS).
Hits are enriched below; roughly 1.4% of the tested compounds scored in any of these assays.
EPAC2 antagonist: qHTS for Antagonist of cAMP-regulated guanine nucleotide exchange factor 2 (EPAC2): primary screen. EPAC2 GEF exchange of Rap1B-BODIPY-GDP, fluorescence. Potency, µM (titrated, usually from 114 µM), most hits filed as inhibitors. actives 0.18% (n = 360,000); also: nearly all actives have a fitted effect of over 45% in size
EPAC1 agonist: qHTS for Agonist of cAMP-regulated guanine nucleotide exchange factor 3 (EPAC1): primary screen | EPAC1 agonist qHTS, biochemical assay; response scale: 100% = response to 6.5 mM cAMP | Potency, µM (titrated, usually from 154 µM), usual class: activators | Rap guanine nucleotide exchange factor 3 (Homo sapiens), O95398 | AID 720707, 2013 | actives 0.073% (n = 360,000); also: nearly all actives have a fitted effect of over 60% in size
Target sequence (O95398 whole entry, looked up): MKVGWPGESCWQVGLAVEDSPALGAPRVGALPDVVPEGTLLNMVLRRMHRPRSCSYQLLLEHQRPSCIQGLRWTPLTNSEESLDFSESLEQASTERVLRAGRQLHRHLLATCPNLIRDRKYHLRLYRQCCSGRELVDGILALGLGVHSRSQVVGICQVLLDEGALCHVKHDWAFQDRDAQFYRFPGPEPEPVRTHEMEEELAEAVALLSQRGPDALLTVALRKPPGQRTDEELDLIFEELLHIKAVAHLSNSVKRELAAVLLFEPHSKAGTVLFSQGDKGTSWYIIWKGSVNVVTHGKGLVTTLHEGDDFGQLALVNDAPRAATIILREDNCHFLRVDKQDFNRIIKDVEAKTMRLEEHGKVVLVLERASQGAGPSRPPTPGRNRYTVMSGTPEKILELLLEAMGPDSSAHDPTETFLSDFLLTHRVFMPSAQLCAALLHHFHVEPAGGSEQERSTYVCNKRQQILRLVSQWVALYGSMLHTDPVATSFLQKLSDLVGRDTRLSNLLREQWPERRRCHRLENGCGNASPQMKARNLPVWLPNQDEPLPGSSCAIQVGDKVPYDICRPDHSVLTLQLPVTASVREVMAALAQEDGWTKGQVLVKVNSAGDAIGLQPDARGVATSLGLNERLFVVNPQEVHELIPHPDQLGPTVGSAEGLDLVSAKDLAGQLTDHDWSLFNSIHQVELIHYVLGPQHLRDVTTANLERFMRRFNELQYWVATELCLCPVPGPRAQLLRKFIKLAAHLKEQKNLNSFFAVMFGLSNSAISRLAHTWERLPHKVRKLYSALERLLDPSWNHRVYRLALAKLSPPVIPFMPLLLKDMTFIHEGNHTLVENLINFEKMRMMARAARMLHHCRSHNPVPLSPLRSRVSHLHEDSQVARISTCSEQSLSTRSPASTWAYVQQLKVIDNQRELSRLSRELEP
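Fluorescent GDP-exchange assay: 100 nM EPAC1 with 250 nM Rap1B preloaded with BODIPY-GDP and 50 uM GDP; compounds tested as concentration series, 5 min at room temperature, then read every 5 min for 30 min (ex 480/em 540 nm); normalized to 6.5 mM cAMP.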
USP1 inh: Inhibitors of USP1/UAF1: Primary Screen; Ubiquitin carboxyl-terminal hydrolase 1 (Homo sapiens), O94782; recombinant USP1/UAF1, Ub-Rhodamine cleavage fluorescence; Potency, µM (doses to about 57.1 µM), hits mostly inhibitors; actives 0.23% (n = 390,000); AID 743255, 2014; also: nearly all actives have a fitted effect of over 60% in size
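In this screen, compounds sit with the deubiquitinase complex (1nM) for 15 min at room temperature before Ub-Rho is added at 150nM final. Fluorescence rise is then followed for 6 reads every 60 seconds.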
EPAC2 agonist: qHTS for Agonist of cAMP-regulated guanine nucleotide exchange factor 4 (EPAC2): primary screen | EPAC2 activation, biochemical qHTS; response scale: 100% = 6.5 mM cAMP response | Potency, µM (highest dose often 154 µM), usual class: activators | actives 0.079% (n = 360,000) | AID 720711, 2013; also: nearly all actives have a fitted effect of over 50% in size
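Compounds were titrated in qHTS against a Rap1B-BODIPY-GDP (250 nM) complex with EPAC2 (100 nM) and GDP (50 uM). BODIPY-GDP release tracked at 480/540 nm over 30 min at room temperature, normalized to 6.5 mM cAMP.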
EPAC1 antag: qHTS for Antagonist of cAMP-regulated guanine nucleotide exchange factor 3 (EPAC1): primary screen | EPAC1 GEF assay, Rap1b-BODIPY-GDP exchange fluorescence | actives 0.14% (n = 360,000) | Potency, µM (top dose mostly 115 µM), most hits filed as inhibitors | Rap guanine nucleotide exchange factor 3 (Homo sapiens), O95398; also: nearly all actives have a fitted effect of over 50% in size
BRCA1 expr act: qHTS Assay to Identify Small Molecule Activators of BRCA1 Expression | MCF7-BRCA1-FFLuc reporter, luminescence, 48 h; response scale: scaled: vehicle 0%, 10 µM genistein 100% | Potency, µM (titrated, usually from 46.1 µM), actives largely listed as activators | actives 1.1% (n = 380,000) | AID 624202, 2012; also: nearly all actives have a fitted effect of over 80% in size
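Luminescence from a BRCA1-driven firefly luciferase in MCF7 cells was read after 48 h compound exposure at 37 C. Data normalized against DMSO and a 10microM genistein activation control, then curve-fitted across the titration.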
A number is an active result; - = inactive; ? = inconclusive; . = no result given. Calls follow the shape of the dose curve; as a rule, active = well fitted curve in the direction sought with a large enough effect; inconclusive = small, poorly fitted or top-dose-only effect, or another doubt; inactive = no such curve, though single readings can be large; an effect the other way counts as inactive or inconclusive.

SMILES | EPAC2 antagonist | EPAC1 agonist | USP1 inh | EPAC2 agonist | EPAC1 antag | BRCA1 expr act
COc1ccc(C(=O)OCC(=O)c2ccc[nH]2)c(OC)c1 | - | - | - | - | - | 8.9µM
C/C(=N\Nc1nc2ccccc2[nH]1)c1ccc2c(c1)OCO2 | - | - | - | - | - | -
CCOc1ccc(S(=O)(=O)n2nc(C)c(S(=O)(=O)N3CCCCC3)c2C)cc1 | . | . | - | . | . | -
CCn1ccc(C(=O)Nc2ccc(Cl)cn2)n1 | - | - | - | - | - | 2.5µM
CCOC(=O)NNc1ccc2nonc2c1[N+](=O)[O-] | ? | - | 25µM | - | ? | -
Fc1ccc(Nc2nc(NCc3ccccc3)nc3ccsc23)cc1 | - | - | . | - | - | -
O=C(O)c1ccc(-n2ncc3c2/C(=C\c2cccc([N+](=O)[O-])c2)CC3)cc1 | - | - | - | - | - | -
Cc1ccc(NC(=O)Nc2cccnc2)cc1Cl | - | - | - | - | - | 12.6µM
Cc1ccc(CC(=O)Nc2cccc(C)n2)cc1 | - | - | - | - | - | 10µM
CC(C)CCNC(=O)c1cc2c(s1)-c1ccccc1S(=O)(=O)C2 | - | - | - | - | - | -
Cc1cc2c(=Cc3ccc(N(C)C)cc3)c3ccccc3n2[n+]1C | - | - | ? | - | - | -
OC(c1ccc(F)cc1)c1nc(-c2cnc3ccccc3c2)cs1 (stereo not given) | - | - | . | - | - | 11µM
Cc1cccc(NC(=O)Cn2nnc3ccccc32)c1 | - | - | - | - | - | 13µM
COc1ccc(N=Nc2nc3cc(Br)c(Br)cc3n2C)c(OC)c1 | - | 112µM | - | - | - | -
CC(C)(CNC(=O)c1ccc(Br)o1)N1CCOCC1 | - | - | - | - | - | -
CN(C)c1ccc(/C=C(/C#N)C(=O)NCc2ccccc2)o1 | - | - | ? | - | - | 10µM
O=C(CN1C(=O)COc2ccc(S(=O)(=O)N3CCOCC3)cc21)N1CCN(c2ccccc2)CC1 | . | . | - | . | . | -
N#C/C(=C(/O)C(Cl)(Cl)Cl)c1nc2ccccc2[nH]1 | 13µM | - | - | - | - | -
CN(C)/C=C1\C=C2C(=O)c3ccccc3N2C1=O | - | ? | 4.5µM | 35µM | - | -
Cc1nc(-c2ccc(NC(=O)Cc3ccccc3)cc2)cs1 | - | - | - | - | - | 8.91µM
COc1ccc(OCCCSc2ncccn2)cc1 | - | - | - | - | - | 12.6µM
Cc1cc(Br)ccc1OCC(=O)N1CCCCCC1 | - | - | - | - | - | -
CCC(C)Cn1cnc2c(SCc3ccccc3F)nc(N)nc21 (stereo not given) | - | - | - | - | - | -
CCCCOc1ccc(/C(N)=N/O)cc1 | - | - | - | - | - | 11µM
CCOC(=O)Nc1ccc2c(c1)ncn2C1CCCCC1 | - | - | - | - | - | 12.6µM
SMILES | EPAC2 antagonist | EPAC1 agonist | USP1 inh | EPAC2 agonist | EPAC1 antag | BRCA1 expr act
COc1ccc(NC(=O)COC(=O)Cn2nnc3ccccc32)cc1 | - | - | - | - | - | -
Cc1c2ccccc2nc2c(F)c(N(C)C)c(F)c(F)c12 | - | - | ? | - | - | 12.6µM
CCOCCn1cnc2sc(C(=O)Nc3ccccc3C(=O)OC)c(C)c2c1=O | . | . | - | . | . | .
Cc1ccc(N2CC(C(=O)NC(C)CCc3ccccc3)CC2=O)cc1 (stereo not given) | - | - | - | - | - | -
Cc1cc(F)ccc1S(=O)(=O)N1CCCOC1CNC(=O)C(=O)NC1CCCC1 (stereo not given) | - | - | - | - | - | -
Fc1ccccc1COc1ccc(/C=N/n2cnnc2)cc1 | - | - | - | - | - | 10µM
